Inconclusive results are not listed. A call without a number means that no potency is given here. The source made the active and inactive calls. The call rests on the fitted dose curve.
Test: Primary qHTS for Vero E6 cytotoxicity: counterscreen for inhibitors of SARS-S pseudo-typed particle cell entry (AID 1479150)
Conditions: cell viability; series mostly up to 57.1 µM
Potency means the concentration at half of the fitted maximal effect.

Row | SMILES | Potency
1 | O=C(OC[C@H]1O[C@@H](OC(=O)c2cc(O)c(O)c(OC(=O)c3cc(O)c(O)c(O)c3)c2)[C@H](OC(=O)c2cc(O)c(O)c(OC(=O)c3cc(O)c(O)c(O)c3)c2)[C@@H](OC(=O)c2cc(O)c(O)c(OC(=O)c3cc(O)c(O)c(O)c3)c2)[C@@H]1OC(=O)c1cc(O)c(O)c(OC(=O)c2cc(O)c(O)c(O)c2)c1)c1cc(O)c(O)c(OC(=O)c2cc(O)c(O)c(O)c2)c1 | inactive
2 | CC(Cc1ccc(O)c(O)c1)C(C)Cc1ccc(O)c(O)c1 (stereo unspecified) | inactive
3 | C[C@H](Oc1cc(-c2cnn(C3CCNCC3)c2)cnc1N)c1c(Cl)ccc(F)c1Cl | inactive
4 | CC(C)N1CCN(c2ccc(OC[C@@H]3CO[C@@](Cn4cncn4)(c4ccc(Cl)cc4Cl)O3)cc2)CC1 | inactive
5 | CCCCC(=O)OCC(=O)[C@]1(O)Cc2c(O)c3c(c(O)c2[C@@H](O[C@H]2C[C@H](NC(=O)C(F)(F)F)[C@H](O)[C@H](C)O2)C1)C(=O)c1c(OC)cccc1C3=O | inactive
6 | CCSc1ccc2c(c1)N(CCCN1CCN(C)CC1)c1ccccc1S2 | inactive
7 | CCCCCCOc1ccc(C(=N)N(CCCC)CCCC)c2ccccc12 | 14.1 µM (active)
8 | Cc1[nH]c(/C=C2\C(=O)Nc3ccc(F)cc32)c(C)c1C(=O)NCCN1CCCC1 | inactive
9 | CC1(C)[C@@H](O[C@H]2O[C@H](C(=O)O)[C@@H](O)[C@H](O)[C@H]2O[C@@H]2O[C@H](C(=O)O)[C@@H](O)[C@H](O)[C@H]2O)CC[C@]2(C)[C@H]3C(=O)C=C4[C@@H]5C[C@@](C)(C(=O)O)CC[C@]5(C)CC[C@@]4(C)[C@]3(C)CC[C@@H]12 | inactive
10 | CC1CCCC(O)CCCCCc2cc(O)cc(O)c2C(=O)O1 (stereo unspecified) | inactive
11 | CCCN1C[C@@H](NS(=O)(=O)N(CC)CC)C[C@@H]2Cc3c(O)cccc3C[C@H]21 | inactive
12 | O=C(CCCN1CCC(n2c(=S)[nH]c3ccccc32)CC1)c1ccc(F)cc1 | inactive
13 | CC(CN1c2ccccc2Sc2cccnc21)N(C)C (stereo unspecified) | inactive
14 | O=C1CSC2(CCN(CCCN3c4ccccc4Sc4ccc(Cl)cc43)CC2)N1 | inactive
15 | COc1ccc2c(c1)N(C[C@H](C)CN(C)C)c1ccccc1S2 | inactive
16 | COc1cc(N2CCC(N3CCN(C)CC3)CC2)ccc1Nc1ncc(Cl)c(Nc2ccccc2P(C)(C)=O)n1 | inactive
17 | CC(=O)Oc1cc(C)c(OC(C)=O)c2ccccc12 | inactive
18 | CCC1OC(=O)C(C)C(OC2CC(C)(OC)C(O)C(C)O2)C(C)C(OC2OC(C)CC(N(C)C)C2O)C(C)(O)CC(C)C2NC(COCCOC)OC(C2C)C1(C)O (stereo unspecified) | inactive
19 | CCCCC(=O)O[C@H]1CC[C@H]2[C@@H]3CCc4cc(O)ccc4[C@H]3CC[C@]12C | inactive
20 | CC[C@@H](C(=O)O)[C@@H]1O[C@@H]([C@@H](C)[C@H](O)[C@H](C)C(=O)[C@H](CC)[C@H]2O[C@]3(C=C[C@@H](O)[C@]4(CC[C@@](C)([C@H]5CC[C@](O)(CC)[C@H](C)O5)O4)O3)[C@H](C)C[C@@H]2C)[C@@H](C)C[C@@H]1C | inactive
21 | C[C@](C#N)(COc1cc(C#N)ccc1C(F)(F)F)NC(=O)c1ccc(SC(F)(F)F)cc1 | inactive
22 | COC(=O)N[C@H](C(=O)N1CCC[C@H]1c1ncc(-c2ccc(-c3ccc(-c4cnc([C@@H]5CCCN5C(=O)[C@@H](NC(=O)OC)C(C)C)[nH]4)cc3)cc2)[nH]1)C(C)C | inactive
23 | NC(=O)c1cccc2cn(-c3ccc(C4CCCNC4)cc3)nc12 (stereo unspecified) | inactive
24 | CCCCCCCC(=O)CC[C@@H]1[C@@H](C/C=C\CCCC(=O)OC(C)C)[C@@H](O)C[C@H]1O | inactive
25 | Clc1ccc(CCCOCCCN2CCCCC2)cc1 | inactive

Test: Confirmatory qHTS for VERO E6 Cytotoxicity Assay: Counterscreen for SARS-CoV-2 CPE Assay (AID 1508605); further: nearly all actives have a fitted effect of over 60% in size
Conditions: cell viability luminescence; series mostly up to 20 µM

Row | SMILES | Potency
26 | c1ccc2c(-c3cnn4cc(-c5ccc(OCCN6CCOCC6)cc5)cnc34)ccnc2c1 | inactive
27 | CCCCCCOc1ccc(C(=N)N(CCCC)CCCC)c2ccccc12 | 10 µM (active)
28 | CNC(=O)c1ccc2c(C(=Nc3cccc(CN(C)C)c3)c3ccccc3)c(O)[nH]c2c1 | inactive
29 | COc1ccc2c(c1)N(C[C@H](C)CN(C)C)c1ccccc1S2 | inactive
30 | CCc1ccccc1OC[C@@H](O)CN[C@H]1CCCc2ccccc21 | inactive
31 | CS(=O)(=O)NCC1CCC(Nc2nc3c(s2)CCSc2ccccc2-3)CC1 (stereo unspecified) | inactive
32 | Cc1nc2ccc(Oc3ccc(F)cc3)cc2c(=O)n1C[C@H]1CCCN(C(C)C)C1 | inactive

Test: Cytotoxicity counterscreen for inhibitors of SARS-CoV-2 cell entry (AID 1645845); further: nearly all actives have a fitted effect of over 50% in size
Conditions: cell viability (SARS-CoV-2 entry assay cells); series mostly up to 57.1 µM
In short: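 ATP-content luminescence (ATPLite 1step, 15 min RT) read after 48 h compound exposure of Expi293F cells stably expressing human ACE2; normalized to cells-only wells and media-only wells.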

Row | SMILES | Potency
33 | COc1cc([C@@H]2c3cc4c(cc3[C@@H](O[C@@H]3O[C@@H]5CO[C@@H](C)O[C@H]5[C@H](O)[C@H]3O)[C@H]3COC(=O)[C@H]23)OCO4)cc(OC)c1OP(=O)(O)O | inactive
34 | CC(Cc1ccc(O)c(O)c1)C(C)Cc1ccc(O)c(O)c1 (stereo unspecified) | inactive
35 | C[C@H](Oc1cc(-c2cnn(C3CCNCC3)c2)cnc1N)c1c(Cl)ccc(F)c1Cl | inactive
36 | CC(C)N1CCN(c2ccc(OC[C@@H]3CO[C@@](Cn4cncn4)(c4ccc(Cl)cc4Cl)O3)cc2)CC1 | inactive
37 | CCCCC(=O)OCC(=O)[C@]1(O)Cc2c(O)c3c(c(O)c2[C@@H](O[C@H]2C[C@H](NC(=O)C(F)(F)F)[C@H](O)[C@H](C)O2)C1)C(=O)c1c(OC)cccc1C3=O | inactive
38 | C/C(=C(\CCOC(=O)c1ccccc1)SS/C(CCOC(=O)c1ccccc1)=C(/C)N(C=O)Cc1cnc(C)nc1N)N(C=O)Cc1cnc(C)nc1N | inactive
39 | C=CC(=O)Nc1cc(Nc2nccc(-c3cn(C)c4ccccc34)n2)c(OC)cc1N(C)CCN(C)C | 28.2 µM (active)
40 | Cc1[nH]c(/C=C2\C(=O)Nc3ccc(F)cc32)c(C)c1C(=O)NCCN1CCCC1 | inactive
41 | CC1(C)[C@@H](O[C@H]2O[C@H](C(=O)O)[C@@H](O)[C@H](O)[C@H]2O[C@@H]2O[C@H](C(=O)O)[C@@H](O)[C@H](O)[C@H]2O)CC[C@]2(C)[C@H]3C(=O)C=C4[C@@H]5C[C@@](C)(C(=O)O)CC[C@]5(C)CC[C@@]4(C)[C@]3(C)CC[C@@H]12 | inactive
42 | CCCCCCCCCCCCCC[n+]1ccc(C)cc1 | 5.62 µM (active)
43 | CC(CN1c2ccccc2Sc2cccnc21)N(C)C (stereo unspecified) | inactive
44 | COc1ccc2c(c1)N(C[C@H](C)CN(C)C)c1ccccc1S2 | inactive
45 | COC(=O)N[C@H](C(=O)N1CCC[C@H]1c1ncc(-c2ccc(-c3ccc(-c4cnc([C@@H]5CCCN5C(=O)[C@@H](NC(=O)OC)C(C)C)[nH]4)cc3)cc2)[nH]1)C(C)C | 39.8 µM (active)
46 | Clc1ccc(CCCOCCCN2CCCCC2)cc1 | inactive
